Reference: ChEMBL document CHEMBL3988442, “University of Dundee, Small-Polar-MMV Screening Library” (2021)
Entries with a potency or affinity are not part of this list.

These compounds were tested against Protein translocase subunit SecA (Escherichia coli (strain K12)) (UniProt P10408) (assay: Assay to Identify E. coli SecA ATPase Inhibitors). Details: 30 µM.
Assay type: functional
Parameters: scale not given: direction of the effect not stated beside the values

Sequence of Protein translocase subunit SecA (Escherichia coli (strain K12)) (P10408 whole entry): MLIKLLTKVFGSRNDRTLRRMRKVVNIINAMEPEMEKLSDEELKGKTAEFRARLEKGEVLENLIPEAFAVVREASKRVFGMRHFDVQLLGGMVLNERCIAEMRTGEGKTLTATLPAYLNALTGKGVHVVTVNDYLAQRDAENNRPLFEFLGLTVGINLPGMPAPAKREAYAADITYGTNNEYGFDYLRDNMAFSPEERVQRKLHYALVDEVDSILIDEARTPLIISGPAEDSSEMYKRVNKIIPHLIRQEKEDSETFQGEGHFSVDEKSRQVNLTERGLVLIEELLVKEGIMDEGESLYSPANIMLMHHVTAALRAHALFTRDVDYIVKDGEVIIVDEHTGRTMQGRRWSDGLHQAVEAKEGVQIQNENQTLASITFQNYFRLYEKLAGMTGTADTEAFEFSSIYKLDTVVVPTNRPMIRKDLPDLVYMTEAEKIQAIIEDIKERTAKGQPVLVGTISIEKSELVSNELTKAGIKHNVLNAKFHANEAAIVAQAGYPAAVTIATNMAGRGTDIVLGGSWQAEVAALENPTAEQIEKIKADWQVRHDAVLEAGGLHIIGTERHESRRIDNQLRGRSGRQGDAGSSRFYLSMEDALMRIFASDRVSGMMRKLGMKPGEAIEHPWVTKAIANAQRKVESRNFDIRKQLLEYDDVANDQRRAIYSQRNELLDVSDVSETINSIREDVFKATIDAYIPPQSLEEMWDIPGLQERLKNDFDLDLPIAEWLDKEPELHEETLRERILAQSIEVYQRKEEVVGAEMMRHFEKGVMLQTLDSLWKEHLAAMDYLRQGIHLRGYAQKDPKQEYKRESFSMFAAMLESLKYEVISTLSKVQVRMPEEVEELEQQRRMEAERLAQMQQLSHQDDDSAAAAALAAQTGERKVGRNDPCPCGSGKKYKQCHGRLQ

First: CN(Cc1nc(-c2ccco2)no1)C1CCCN(c2cccnn2)C1 (stereo not given)
Second: CN(Cc1cccc(F)c1)C1CCN(CCc2ccccn2)CC1
The Percent Effect of the first is higher: -1.52% for the first, -3.25% for the second.

Compared with `CC(C)(O)CN1CCN(C(=O)c2sccc2C2CC2)CC1`, `Cc1ccsc1C(=O)N1CC(C(=O)NCC2CC2)C2(CCOCC2)C1` (stereo not given) is lower in Percent Effect: -3.28% for the first, -6.49% for the second.

Going from `COc1ccccc1NC(=O)NCC(O)(c1ccccc1)C1CC1` (stereo not given) to `CC(=O)N1CCCCC1c1nc(N)ncc1-c1ccccc1` (stereo not given), the Percent Effect rises from -6.75% to -3.36%.

Going from `O=C(c1cccnc1)N1CCCC2(CCN(c3ccsc3)C2=O)C1` (stereo not given) to `Cc1nc(CN2CCC3(CCCN(Cc4cnn(C)c4)C3)C2=O)cs1` (stereo not given), the Percent Effect rises from -2.21% to 2.6%.

Going from `CC(O)CN1CCN(Cc2csc(-c3ncccn3)n2)CC1` (stereo not given) to `CSC(C)C(=O)N1CCCN(Cc2cscn2)CC1` (stereo not given), the Percent Effect falls from 1.21% to -3.08%.

First: O=C(c1ccc(O)c(Cl)c1)N1CCC(c2n[nH]c(C3CC3)n2)CC1
Second: CCN(c1ccc(C(=O)N2CCCC2)cc1)S(=O)(=O)CC
The Percent Effect of the first is lower: -6.1% for the first, 2.05% for the second.

Going from `Cn1cnc(S(=O)(=O)NCCCN2CCCCCC2)c1Cl` to `Cc1nn(C)c(N2CCOCC2)c1CNCc1ccnc(N(C)C)c1`, the Percent Effect rises from -4.4% to -1.81%.

First: CCOC(=O)CCNC(=O)N1CCN(c2nc3ccccc3n2C)CC1
Second: CC(NC(=O)CNCCn1cccn1)c1ccc2c(c1)OCCO2 (stereo not given)
The Percent Effect of the first is higher: -1.65% for the first, -2.65% for the second.

Going from `Cc1nn(C)c(C)c1-c1cncc(C2CCN(S(C)(=O)=O)CC2)n1` to `O=C(C1CCC1)N1CCN(Cc2ccsc2)[C@H]2CS(=O)(=O)C[C@H]21`, the Percent Effect falls from 0.332% to -4.53%.

First: CNC(=O)[C@H]1CCS(=O)(=O)[C@@H]2CN(Cc3ccc(OC)cc3)C[C@H]12
Second: O=C(NCC1CC1)[C@@H]1CCO[C@@H]2CCN(Cc3ccco3)C[C@H]21
The Percent Effect of the first is higher: 0.0608% for the first, -1.9% for the second.
